Laboratory results from ChEMBL document CHEMBL3988442, “University of Dundee, Small-Polar-MMV Screening Library” (2021).
For some of these results: Entries with a potency or affinity are not part of this list.

Tests used:
Design in all cases: scale not given: direction of the effect not stated beside the values
[1] = target: Protein translocase subunit SecA (Escherichia coli (strain K12)) (UniProt P10408); assay: Assay to Identify E. coli SecA ATPase Inhibitors; assay type: functional; conditions: 30 µM
Chain of Protein translocase subunit SecA (Escherichia coli (strain K12)) (P10408 whole entry): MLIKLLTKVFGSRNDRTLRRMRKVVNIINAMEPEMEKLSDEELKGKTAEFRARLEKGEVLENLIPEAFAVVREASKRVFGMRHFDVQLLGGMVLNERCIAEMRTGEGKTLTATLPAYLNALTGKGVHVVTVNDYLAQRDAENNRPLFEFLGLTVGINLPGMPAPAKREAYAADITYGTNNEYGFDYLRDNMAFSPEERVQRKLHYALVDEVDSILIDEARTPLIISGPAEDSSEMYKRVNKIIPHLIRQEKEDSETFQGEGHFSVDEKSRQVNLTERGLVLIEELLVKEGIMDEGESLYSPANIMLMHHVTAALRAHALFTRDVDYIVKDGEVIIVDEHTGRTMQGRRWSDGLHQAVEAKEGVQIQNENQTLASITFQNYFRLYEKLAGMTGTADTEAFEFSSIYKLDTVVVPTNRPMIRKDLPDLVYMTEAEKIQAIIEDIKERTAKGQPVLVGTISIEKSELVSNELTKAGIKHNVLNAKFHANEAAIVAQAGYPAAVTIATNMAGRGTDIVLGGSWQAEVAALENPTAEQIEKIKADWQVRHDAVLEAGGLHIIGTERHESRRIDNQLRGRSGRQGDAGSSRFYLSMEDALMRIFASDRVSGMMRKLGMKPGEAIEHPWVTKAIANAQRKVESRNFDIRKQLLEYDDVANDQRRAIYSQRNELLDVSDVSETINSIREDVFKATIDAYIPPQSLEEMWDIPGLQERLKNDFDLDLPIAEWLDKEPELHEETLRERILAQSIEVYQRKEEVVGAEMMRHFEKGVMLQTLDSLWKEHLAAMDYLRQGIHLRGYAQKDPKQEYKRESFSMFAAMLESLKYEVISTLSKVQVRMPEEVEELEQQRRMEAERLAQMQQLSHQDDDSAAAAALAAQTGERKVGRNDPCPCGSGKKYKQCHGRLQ

[2] = target: T1, Ubiquitin-activating enzyme e1, putative (Leishmania donovani (strain BPK282A1)) (UniProt E9BSI1); assay: Leishmania donovani Ubiquitin Activating Enzyme (LdE1); assay type: functional; conditions: 30 µM
T1 sequence (whole entry): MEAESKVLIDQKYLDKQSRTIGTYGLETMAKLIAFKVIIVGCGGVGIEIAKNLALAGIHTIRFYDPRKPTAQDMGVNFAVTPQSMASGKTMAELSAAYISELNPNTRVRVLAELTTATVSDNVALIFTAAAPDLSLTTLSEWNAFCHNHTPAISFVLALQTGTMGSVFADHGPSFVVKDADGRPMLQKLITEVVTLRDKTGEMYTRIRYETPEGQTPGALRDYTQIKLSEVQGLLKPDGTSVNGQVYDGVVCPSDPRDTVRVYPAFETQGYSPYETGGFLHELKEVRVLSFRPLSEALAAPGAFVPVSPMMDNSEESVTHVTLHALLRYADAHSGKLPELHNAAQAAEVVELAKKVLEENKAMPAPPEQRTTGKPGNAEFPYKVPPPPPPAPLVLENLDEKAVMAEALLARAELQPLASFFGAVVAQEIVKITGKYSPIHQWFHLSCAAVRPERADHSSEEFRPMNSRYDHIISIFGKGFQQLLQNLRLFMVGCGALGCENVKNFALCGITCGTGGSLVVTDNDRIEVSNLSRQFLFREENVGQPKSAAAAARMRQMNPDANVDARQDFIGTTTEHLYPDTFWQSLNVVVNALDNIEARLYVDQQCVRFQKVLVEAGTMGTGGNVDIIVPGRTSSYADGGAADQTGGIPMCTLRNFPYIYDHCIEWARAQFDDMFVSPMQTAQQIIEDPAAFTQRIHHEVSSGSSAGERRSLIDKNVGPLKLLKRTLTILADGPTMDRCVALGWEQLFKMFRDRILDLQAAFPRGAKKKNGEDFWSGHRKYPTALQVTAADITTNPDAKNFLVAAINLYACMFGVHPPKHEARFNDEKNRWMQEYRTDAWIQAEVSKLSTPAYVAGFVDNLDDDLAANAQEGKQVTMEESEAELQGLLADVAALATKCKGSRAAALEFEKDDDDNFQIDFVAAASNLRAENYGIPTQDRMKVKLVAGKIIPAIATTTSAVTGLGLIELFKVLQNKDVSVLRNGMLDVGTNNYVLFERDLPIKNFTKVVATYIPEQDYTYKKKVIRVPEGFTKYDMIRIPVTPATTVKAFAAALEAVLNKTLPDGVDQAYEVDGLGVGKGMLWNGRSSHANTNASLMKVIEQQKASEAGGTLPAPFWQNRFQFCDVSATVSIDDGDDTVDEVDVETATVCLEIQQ

[3] = target: AMP-activated protein kinase, AMPK (Homo sapiens) (UniProt P54646+O43741+P54619+Q9UGJ0+Q9Y478+Q13131+Q9UGI9); assay: AMP-dependent Kinase enzyme assay. An in vitro enzyme assay that detects ADP turnover that is directly proportional to AMPK activity. This uses naive AMPK that is activated during the assay with MK-8722; assay type: functional; conditions: 30 µM
[4] = target: Sialic acid-binding Ig-like lectin 9 (Homo sapiens) (UniProt Q9Y336); assay: Hs-Siglec9 ALPHAscreen SOP 20170721; conditions: 10 µM
Chain of Sialic acid-binding Ig-like lectin 9 (Homo sapiens) (Q9Y336 whole entry): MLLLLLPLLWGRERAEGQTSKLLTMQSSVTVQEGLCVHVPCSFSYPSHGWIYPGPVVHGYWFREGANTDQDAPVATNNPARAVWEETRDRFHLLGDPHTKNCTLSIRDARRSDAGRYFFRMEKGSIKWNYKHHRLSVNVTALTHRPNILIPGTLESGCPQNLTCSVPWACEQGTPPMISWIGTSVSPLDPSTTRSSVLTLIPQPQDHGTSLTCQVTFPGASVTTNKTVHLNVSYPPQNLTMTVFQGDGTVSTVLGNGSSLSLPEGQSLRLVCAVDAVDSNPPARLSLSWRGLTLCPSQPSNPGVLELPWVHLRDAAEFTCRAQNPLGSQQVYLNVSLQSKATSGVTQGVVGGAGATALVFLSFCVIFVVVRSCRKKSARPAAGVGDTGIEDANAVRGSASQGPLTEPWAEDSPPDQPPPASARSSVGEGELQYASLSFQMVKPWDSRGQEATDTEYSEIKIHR

[5] = test system: Trypanosoma cruzi; assay: Trypanosoma cruzi phosphomannomutase and mannose-1-phosphate guanylyltransferase assay; assay type: functional; conditions: 10 µM
[6] = target: T2, Arginase-2, mitochondrial (Homo sapiens) (UniProt P78540); assay: in vitro enzyme assay to detect the production of urea directly proportional to the activity of Arginase II; assay type: functional; conditions: 33.3 µM; further: in the data most compounds retested in dose-response had high values
T2 sequence (whole entry): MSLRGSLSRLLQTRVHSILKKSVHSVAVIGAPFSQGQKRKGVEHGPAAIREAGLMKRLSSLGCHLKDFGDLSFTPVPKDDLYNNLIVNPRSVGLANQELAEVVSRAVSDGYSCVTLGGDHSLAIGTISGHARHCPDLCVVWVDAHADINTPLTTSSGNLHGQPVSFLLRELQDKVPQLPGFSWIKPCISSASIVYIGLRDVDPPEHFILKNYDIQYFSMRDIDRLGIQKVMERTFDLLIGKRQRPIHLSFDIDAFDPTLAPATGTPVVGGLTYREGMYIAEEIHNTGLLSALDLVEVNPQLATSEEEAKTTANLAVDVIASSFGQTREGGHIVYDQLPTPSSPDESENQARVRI

[7] = target: T3, Proteasome subunit beta (Trypanosoma cruzi) (UniProt O96673); assay: Trypanosoma cruzi proteasome chymotrypsin-like activity (TcProtChymo) assay.; further: in the data most compounds retested in dose-response had high values; assay type: functional; conditions: 9.37 µM
T3 sequence (whole entry): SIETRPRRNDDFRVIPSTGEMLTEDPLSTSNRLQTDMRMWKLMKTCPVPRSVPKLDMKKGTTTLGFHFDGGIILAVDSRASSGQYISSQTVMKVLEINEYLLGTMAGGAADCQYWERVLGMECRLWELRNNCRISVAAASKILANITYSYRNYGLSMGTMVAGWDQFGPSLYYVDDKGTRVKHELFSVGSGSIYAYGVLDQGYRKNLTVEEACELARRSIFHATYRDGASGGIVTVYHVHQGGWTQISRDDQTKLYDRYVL

[8] = species: Homo sapiens; assay: To identify inhibition of the IFN signalling (Jak-Stat) pathway via expression of an eGFP reporter gene under the control of an IFN-stimulated response element (ISRE) containing MxA promoter.; assay type: functional; conditions: 30 µM
[9] = target: T4, Tyrosyl-tRNA synthetase, putative (Trypanosoma cruzi (strain CL Brener)) (UniProt Q4DSP6); assay: Trypanosoma cruzi tyrosyl tRNA synthetase (TcYRS) _High Tyrosine SOP; assay type: functional; conditions: 30 µM; further: in the data most compounds retested in dose-response had high values
T4 sequence (whole entry): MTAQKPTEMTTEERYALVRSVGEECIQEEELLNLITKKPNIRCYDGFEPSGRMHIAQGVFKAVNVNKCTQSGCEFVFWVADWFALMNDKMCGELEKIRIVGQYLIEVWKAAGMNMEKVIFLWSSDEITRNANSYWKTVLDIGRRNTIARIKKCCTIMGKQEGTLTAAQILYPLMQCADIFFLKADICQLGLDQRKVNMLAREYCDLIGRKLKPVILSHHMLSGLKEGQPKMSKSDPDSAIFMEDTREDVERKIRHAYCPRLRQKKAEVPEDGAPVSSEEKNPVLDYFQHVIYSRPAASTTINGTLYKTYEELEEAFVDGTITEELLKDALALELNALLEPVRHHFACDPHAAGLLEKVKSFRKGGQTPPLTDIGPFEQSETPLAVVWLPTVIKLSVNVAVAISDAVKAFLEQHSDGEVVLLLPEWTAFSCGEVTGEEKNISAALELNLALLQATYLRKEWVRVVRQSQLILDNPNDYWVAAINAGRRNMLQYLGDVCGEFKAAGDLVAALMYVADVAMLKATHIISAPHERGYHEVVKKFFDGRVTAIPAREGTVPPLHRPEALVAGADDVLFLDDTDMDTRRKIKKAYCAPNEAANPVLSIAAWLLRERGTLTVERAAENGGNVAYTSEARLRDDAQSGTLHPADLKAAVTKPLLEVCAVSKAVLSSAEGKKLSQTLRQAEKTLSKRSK

[10] = target: T4, Tyrosyl-tRNA synthetase, putative (Trypanosoma cruzi (strain CL Brener)); assay: Trypanosoma cruzi tyrosyl tRNA synthetase (TcYRS) SOP; assay type: functional; conditions: 30 µM
[11] = target: Chromo domain-containing protein 1 (Saccharomyces cerevisiae (strain ATCC 204508 / S288c) (Baker's yeast)) (UniProt P32657); assay: ScCHD-1 Enzyme Inhibition Assay; assay type: functional; conditions: 30 µM; further: in the data most compounds retested in dose-response had high values
Chain of Chromo domain-containing protein 1 (Saccharomyces cerevisiae (strain ATCC 204508 / S288c) (Baker's yeast)) (P32657 whole entry, the tested form may be a part): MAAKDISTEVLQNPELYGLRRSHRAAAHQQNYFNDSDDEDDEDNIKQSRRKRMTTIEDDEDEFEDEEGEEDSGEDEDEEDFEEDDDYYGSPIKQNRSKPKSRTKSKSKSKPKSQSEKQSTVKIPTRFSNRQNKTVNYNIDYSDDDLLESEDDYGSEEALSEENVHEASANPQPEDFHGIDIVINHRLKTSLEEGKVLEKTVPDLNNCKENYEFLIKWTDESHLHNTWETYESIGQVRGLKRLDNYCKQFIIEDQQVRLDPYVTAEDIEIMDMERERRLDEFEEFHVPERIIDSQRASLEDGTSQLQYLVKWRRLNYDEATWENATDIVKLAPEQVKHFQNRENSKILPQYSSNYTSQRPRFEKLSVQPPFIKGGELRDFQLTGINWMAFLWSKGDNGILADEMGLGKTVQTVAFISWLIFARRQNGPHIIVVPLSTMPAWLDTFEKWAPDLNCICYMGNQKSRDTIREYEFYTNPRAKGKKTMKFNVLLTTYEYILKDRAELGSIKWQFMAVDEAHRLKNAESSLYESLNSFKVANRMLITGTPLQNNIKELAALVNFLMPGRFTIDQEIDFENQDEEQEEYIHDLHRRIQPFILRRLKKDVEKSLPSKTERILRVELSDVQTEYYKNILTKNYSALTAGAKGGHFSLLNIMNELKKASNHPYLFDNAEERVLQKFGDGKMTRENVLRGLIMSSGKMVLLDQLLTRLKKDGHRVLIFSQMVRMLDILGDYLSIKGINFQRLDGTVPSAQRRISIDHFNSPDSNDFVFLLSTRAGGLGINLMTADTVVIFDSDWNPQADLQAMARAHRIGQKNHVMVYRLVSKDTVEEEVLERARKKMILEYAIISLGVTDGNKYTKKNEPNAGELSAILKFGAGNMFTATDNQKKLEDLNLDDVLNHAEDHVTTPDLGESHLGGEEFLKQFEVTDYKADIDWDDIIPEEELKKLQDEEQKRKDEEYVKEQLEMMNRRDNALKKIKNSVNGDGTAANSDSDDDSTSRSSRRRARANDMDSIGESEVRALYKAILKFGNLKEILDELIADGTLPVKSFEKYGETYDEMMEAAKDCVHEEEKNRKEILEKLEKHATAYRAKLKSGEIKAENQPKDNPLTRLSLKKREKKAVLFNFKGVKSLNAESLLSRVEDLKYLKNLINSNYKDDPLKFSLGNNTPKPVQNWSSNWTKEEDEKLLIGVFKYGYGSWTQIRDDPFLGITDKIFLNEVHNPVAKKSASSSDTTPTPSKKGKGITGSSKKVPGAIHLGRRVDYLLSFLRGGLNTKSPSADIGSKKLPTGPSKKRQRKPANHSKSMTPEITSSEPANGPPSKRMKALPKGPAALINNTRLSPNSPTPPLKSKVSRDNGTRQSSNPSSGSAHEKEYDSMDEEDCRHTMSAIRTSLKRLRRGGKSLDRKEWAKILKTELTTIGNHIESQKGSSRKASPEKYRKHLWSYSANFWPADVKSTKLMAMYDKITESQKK

Compound `Cc1n[nH]c(C2CN(C(=O)c3cc(C4CC4)[nH]n3)CCO2)n1` (stereo unspecified) has a Percent Effect [1] of -3.77%, a Percent Effect [2] of 13% and a Percent Effect [3] of 3.73%. The Percent Effect [4] was 15.3%, the Percent Effect [5] was -0.0979% and the Percent Effect [6] was 0.632%. The Percent Effect [7] was 9.78%, the Percent Effect [8] was -11% and the Percent Effect [9] was 5.71%. The Percent Effect [10] was 11.8% and the Percent Effect [11] was -11.2%.

`CN(C(=O)c1cc(Cl)c[nH]1)C1CCN(c2ccccn2)CC1` gave a Percent Effect [1] of -4.94%, a Percent Effect [2] of -2.6% and a Percent Effect [3] of -2.5%. For the same compound, the Percent Effect [4] was -14.5%, the Percent Effect [5] was 6.17% and the Percent Effect [6] was -4%. For the same compound, the Percent Effect [7] was 9.46%, the Percent Effect [8] was -0.502% and the Percent Effect [9] was 13.3%. The Percent Effect [10] was 23.5% and the Percent Effect [11] was -20.8%.

`COc1ccc(CN(Cc2cncn2C)CC2CCCO2)cc1OC` (stereo unspecified) showed a Percent Effect [1] of -3.49%, a Percent Effect [2] of 12.2% and a Percent Effect [3] of 11.9%. For the same compound, the Percent Effect [4] was 0.383%, the Percent Effect [5] was -2.37% and the Percent Effect [6] was 3.94%. For the same compound, the Percent Effect [7] was 9.52%, the Percent Effect [8] was -8.46% and the Percent Effect [9] was 5.38%. It also gave a Percent Effect [10] of 11.7% and a Percent Effect [11] of -15%.

`Cc1cncc(C(=O)N2CCCCC2c2nc(C)cs2)c1` (stereo unspecified) showed a Percent Effect [1] of -4.34%, a Percent Effect [2] of -36.4% and a Percent Effect [3] of -2.13%. It also gave a Percent Effect [4] of 4.39%, a Percent Effect [5] of 8.99% and a Percent Effect [6] of 3.92%. For the same compound, the Percent Effect [7] was 9.29%, the Percent Effect [8] was 16.2% and the Percent Effect [9] was 9.71%. It also gave a Percent Effect [10] of 21.9% and a Percent Effect [11] of -10.7%.

`CC1c2ncc(Cn3cncn3)n2CCN1C(=O)C1CCOCC1` (stereo unspecified) showed a Percent Effect [1] of -4.07%, a Percent Effect [2] of 10.7% and a Percent Effect [3] of -5.52%. It also gave a Percent Effect [4] of 0.0625%, a Percent Effect [5] of 4.83% and a Percent Effect [6] of -56.5%. It also gave a Percent Effect [7] of 5.13%, a Percent Effect [8] of -14.3% and a Percent Effect [9] of 3.12%. For the same compound, the Percent Effect [10] was 7.5% and the Percent Effect [11] was -6.18%.

For `c1ccc2sc(CN3CCOC(Cn4cccn4)C3)nc2c1` (stereo unspecified), the Percent Effect [1] was -6.08%, the Percent Effect [2] was 5.41% and the Percent Effect [3] was -3.49%. It also gave a Percent Effect [4] of 1.12%, a Percent Effect [5] of -4.06% and a Percent Effect [6] of -2%. For the same compound, the Percent Effect [7] was 0%, the Percent Effect [8] was 24.4% and the Percent Effect [9] was -0.493%. For the same compound, the Percent Effect [10] was -8.64% and the Percent Effect [11] was -0.731%.

`Cn1ccc(C(=O)N2CCC(Cc3cccc4cccnc34)C2)n1` (stereo unspecified) was tested, and the Percent Effect [1] was -2.61%, the Percent Effect [2] was 9.46% and the Percent Effect [3] was 13.5%. For the same compound, the Percent Effect [4] was 3.85%, the Percent Effect [5] was -5.73% and the Percent Effect [6] was -2.09%. For the same compound, the Percent Effect [7] was 4.68%, the Percent Effect [8] was 16.3% and the Percent Effect [9] was 5.38%. For the same compound, the Percent Effect [10] was 6.49% and the Percent Effect [11] was 0.402%.

For `CN(CCc1ccccc1)c1cnn(CC(=O)N2CCSCC2)c(=O)c1`, the Percent Effect [1] was -1.2%, the Percent Effect [2] was 0% and the Percent Effect [3] was 19.7%. For the same compound, the Percent Effect [4] was 12.4%, the Percent Effect [5] was -4.5% and the Percent Effect [6] was 2.73%. It also gave a Percent Effect [7] of -1.6%, a Percent Effect [8] of 4.15% and a Percent Effect [9] of 1.07%. For the same compound, the Percent Effect [10] was 2.5% and the Percent Effect [11] was 0.365%.

With `CC(=O)c1cc(CC(=O)NCc2c(F)cccc2F)cs1` the Percent Effect [1] was 2.08%, the Percent Effect [2] was 5.41% and the Percent Effect [3] was -0.986%. The Percent Effect [4] was 2.88%, the Percent Effect [5] was 4.44% and the Percent Effect [6] was 10.5%. The Percent Effect [7] was 2.76%, the Percent Effect [8] was 17.2% and the Percent Effect [9] was 0.529%. It also gave a Percent Effect [10] of 7.32% and a Percent Effect [11] of 0.311%.

`CN(C)CC1CSCCCN1C(=O)c1ccc(C(C)(C)C)cc1` (stereo unspecified) showed a Percent Effect [1] of 2.6%, a Percent Effect [2] of 2.6% and a Percent Effect [3] of 2.24%. For the same compound, the Percent Effect [4] was 1.48%, the Percent Effect [5] was -5.23% and the Percent Effect [6] was 7.1%. For the same compound, the Percent Effect [7] was 1.39%, the Percent Effect [8] was 1.95% and the Percent Effect [9] was 6.35%. It also gave a Percent Effect [10] of 16.7% and a Percent Effect [11] of -4.54%.

Work on `Cc1ccc(CNC(=O)CCSCc2csc(C)n2)cn1` yielded a Percent Effect [1] of -2.98%, a Percent Effect [2] of 17.7% and a Percent Effect [3] of -1.48%. It also gave a Percent Effect [4] of -3.29%, a Percent Effect [5] of 1.42% and a Percent Effect [6] of 4.18%. It also gave a Percent Effect [7] of 0.0819%, a Percent Effect [8] of 8.57% and a Percent Effect [9] of 0.493%. The Percent Effect [10] was 8.86% and the Percent Effect [11] was -3.92%.
